Assay [1] has as its system Plasmodium falciparum Sir2 (PF13_0152, Sir2A). The assay can be described thus: pfSir2 binders on small-molecule microarrays, primary screen, biochemical, small-molecule microarray, 635 nm fluorescence (AID 1098).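 Also: score merges spot fluorescence intensity with its signal-to-noise ratio.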 The note with it: small-molecule microarray binding, fluorescence 635 nm; higher = more signal.
Assay [2] can be described thus: small-molecule microarray binders of probe aDKK1, primary screen, biochemical, biotinylated probe, 635/667 nm fluorescence (AID 1099).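 Also: score merges 667nm spot fluorescence with signal to noise across triplicate slides; reference of the scale not given here.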 The note with it: higher = more signal.
Assay [3] can be described thus: small-molecule microarray binders of probe aCHRDL2, primary screen, biochemical, biotinylated probe, 635/667 nm fluorescence (AID 1100). The note with it: higher = more signal.
Assay [4] can be described thus: splicing luciferase reporter signal modulators, primary screen, spliceosome inhibition project, cell-based, HEK293, splice +/- reporter (AID 1101).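 Also: HEK293 cells carrying a splicing-competent luciferase reporter gene; test concentration not given here.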 The settings on record: luminescence, 24 h, higher = more signal, called active from +8 up or from −8 down. Background: Reporter assays use an easily measured gene product as a stand-in for the process of interest.
Assay [5] has as its target Fibroblast growth factor 10 (Homo sapiens) (UniProt O15520). The assay can be described thus: FGF10 binders on small-molecule microarrays, primary screen, biochemical, small-molecule microarray, 635 nm fluorescence (AID 1102). The settings on record: FGF10 binding, fluorescence 635 nm, higher = more signal.
Assay [6] has as its system glycogen synthase kinase-3 (GSK3A per assay name; protocol says GSK3B). The assay can be described thus: GSK3 binders on small-molecule microarrays, primary screen, biochemical, small-molecule microarray, 635 nm fluorescence, GSK3A (AID 1103). Also: the record names both GSK3A and GSK3B. The settings on record: small-molecule microarray binding, fluorescence 635 nm; higher = more signal.
For assay [7], the target named is Epidermal growth factor receptor (Homo sapiens) (UniProt P00533). In words: EGFR binders on small-molecule microarrays, primary screen, biochemical, small-molecule microarray, 635 nm fluorescence (AID 1104).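 Also: score merges 667 nm emission intensity with spot signal to noise over triplicate slides.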 The settings on record: EGFR binding, higher = more signal.
For assay [8], the target named is Follistatin-related protein 3 (Homo sapiens) (UniProt O95633). The assay can be described thus: FSTL3 binders on small-molecule microarrays, primary screen, biochemical, small-molecule microarray, 635 nm fluorescence (AID 1105).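 Also: score merges emission near 667 nm and signal to noise per printed spot across three slides.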 The settings on record: FSTL3 binding, higher = more signal.
Assay [9] deals with Dickkopf-related protein 1 (Homo sapiens) (UniProt O94907). The assay can be described thus: DKK1 binders on small-molecule microarrays, primary screen, biochemical, small-molecule microarray, 635 nm fluorescence scan (AID 1106).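 Also: score merges emission near 667 nm with signal to noise over three replicate slides.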 The note with it: DKK1 binding, higher = more signal.
Assay [10] concerns Inhibin beta A chain (activin A). The assay can be described thus: INHBA (activin A) binders on microarrays, primary screen, biochemical, small-molecule microarray, 635 nm fluorescence scan (AID 1107).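 Also: mouse activin A protein probed at 4.33 µg/mL on printed slides; score merges bound-protein fluorescence near 667 nm with spot signal-to-noise.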 The note with it: small-molecule microarray binding, higher = more signal.

For 16 compounds, composite z-score and z-score results are on record in PubChem BioAssay.

Calls of active or inactive are those of the source.

Sequence of Follistatin-related protein 3 (Homo sapiens) (O95633 whole entry, looked up): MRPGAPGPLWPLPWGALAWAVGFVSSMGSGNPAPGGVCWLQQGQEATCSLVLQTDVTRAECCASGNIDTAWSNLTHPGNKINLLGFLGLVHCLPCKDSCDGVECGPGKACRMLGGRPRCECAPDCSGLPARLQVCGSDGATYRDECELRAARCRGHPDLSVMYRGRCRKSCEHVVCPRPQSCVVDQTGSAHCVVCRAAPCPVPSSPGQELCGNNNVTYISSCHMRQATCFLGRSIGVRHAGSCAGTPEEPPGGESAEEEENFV
Sequence of Fibroblast growth factor 10 (Homo sapiens) (O15520 whole entry, looked up): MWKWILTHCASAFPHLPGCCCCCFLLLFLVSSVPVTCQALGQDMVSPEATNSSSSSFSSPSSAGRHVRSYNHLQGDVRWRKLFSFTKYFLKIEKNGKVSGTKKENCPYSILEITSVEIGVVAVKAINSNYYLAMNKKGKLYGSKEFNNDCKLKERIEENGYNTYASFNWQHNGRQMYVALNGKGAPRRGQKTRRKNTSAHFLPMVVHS
Sequence of Epidermal growth factor receptor (Homo sapiens) (P00533 whole entry, looked up): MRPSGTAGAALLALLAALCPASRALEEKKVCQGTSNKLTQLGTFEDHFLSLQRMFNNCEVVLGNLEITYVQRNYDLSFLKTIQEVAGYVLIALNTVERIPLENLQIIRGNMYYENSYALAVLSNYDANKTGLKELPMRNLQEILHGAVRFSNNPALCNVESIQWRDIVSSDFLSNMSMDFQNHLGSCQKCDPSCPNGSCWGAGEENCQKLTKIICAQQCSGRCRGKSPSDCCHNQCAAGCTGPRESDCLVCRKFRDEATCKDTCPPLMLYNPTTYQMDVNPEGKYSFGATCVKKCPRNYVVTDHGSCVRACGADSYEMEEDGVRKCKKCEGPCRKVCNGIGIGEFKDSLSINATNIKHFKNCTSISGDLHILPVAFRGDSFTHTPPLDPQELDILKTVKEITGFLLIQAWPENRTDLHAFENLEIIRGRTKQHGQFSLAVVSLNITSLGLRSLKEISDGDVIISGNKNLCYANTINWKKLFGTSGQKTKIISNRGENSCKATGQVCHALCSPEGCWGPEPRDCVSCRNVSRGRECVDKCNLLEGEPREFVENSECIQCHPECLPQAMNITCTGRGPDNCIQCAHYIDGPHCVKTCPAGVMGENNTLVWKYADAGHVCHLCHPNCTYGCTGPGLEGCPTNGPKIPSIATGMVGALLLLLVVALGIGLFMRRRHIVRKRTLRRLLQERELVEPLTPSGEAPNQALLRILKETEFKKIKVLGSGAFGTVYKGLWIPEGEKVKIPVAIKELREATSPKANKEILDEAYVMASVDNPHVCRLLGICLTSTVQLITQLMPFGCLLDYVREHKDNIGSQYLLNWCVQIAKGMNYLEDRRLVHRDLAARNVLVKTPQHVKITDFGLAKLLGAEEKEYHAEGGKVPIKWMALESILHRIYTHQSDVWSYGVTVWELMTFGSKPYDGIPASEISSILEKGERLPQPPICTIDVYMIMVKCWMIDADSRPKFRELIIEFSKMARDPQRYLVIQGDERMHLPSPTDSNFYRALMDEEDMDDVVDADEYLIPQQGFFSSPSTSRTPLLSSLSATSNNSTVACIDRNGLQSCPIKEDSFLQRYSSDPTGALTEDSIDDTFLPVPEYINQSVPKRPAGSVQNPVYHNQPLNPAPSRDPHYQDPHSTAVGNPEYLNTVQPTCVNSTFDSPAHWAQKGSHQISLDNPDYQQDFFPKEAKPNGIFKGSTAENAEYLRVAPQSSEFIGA
Sequence of Dickkopf-related protein 1 (Homo sapiens) (O94907 whole entry, looked up): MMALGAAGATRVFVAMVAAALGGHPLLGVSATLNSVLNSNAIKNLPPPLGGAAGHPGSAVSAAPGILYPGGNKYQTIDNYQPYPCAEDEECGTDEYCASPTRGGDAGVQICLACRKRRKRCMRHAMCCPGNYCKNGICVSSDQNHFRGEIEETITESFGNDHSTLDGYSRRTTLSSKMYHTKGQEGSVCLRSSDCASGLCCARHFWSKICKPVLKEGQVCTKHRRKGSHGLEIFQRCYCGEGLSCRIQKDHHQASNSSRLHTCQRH

With `C=CCC(OC(C)=O)[C@@H]1[C@@H](N(Cc2ccc(-c3ccccc3)cc2)C(=O)c2cccc3ccccc23)c2cc(OCCCO)ccc2N1C(=O)c1ccc2ccccc2n1` (stereo not given in full), the composite z-score in assay [1] is -0.0429; in assay [2] it was 0.0158; in assay [3], 0.308; in assay [5] it was -0.142; in assay [6], 0.124; in [7], 0.0271. Moreover, the composite z-score in [8] was -0.0464; in assay [9], -0.196; in assay [10], 1.24. Further, the z-score in assay [4] is -0.379 (inactive).
For the compound `CC(C)C(CO)N1C(=O)[C@@H]2[C@H]3C(=O)OCC=C[C@H]3OC23C=CCN(CCN2CCOCC2)C(=O)[C@@H]13` (stereo not given in full), the composite z-score is 1.15 in [1]; -0.385 in assay [2]; -0.538 in assay [3]; -0.505 in assay [5]; -0.118 in assay [6]; -0.409 in assay [7]. Besides, the composite z-score in [8] stood at 0.351; in [9], 0.286; in assay [10], 0.934. Besides, the z-score in assay [4] is 0.653 (inactive).
Take `CCCC=C(CCC)[C@@H](NS(=O)(=O)CC)c1ccccc1`: the composite z-score amounted to 0.903 in assay [1]; 0.303 in assay [2]; 0.726 in [3]; 0.601 in [5]; 1.12 in assay [6]; 0.167 in [7]. Also, the composite z-score in assay [8] is 0.388; in assay [9], -0.328; in assay [10], 0.147. Also, in assay [4], the z-score was -3.42 (inactive).
Take `CCOC(=O)C[C@H]1[C@H](OC(=O)c2ccc(C(=O)c3ccccc3)cc2)[C@@H](NC(=O)C2CCCCC2)c2cc(OCCCO)ccc2N1C(=O)Cc1ccc(OC)cc1`: the composite z-score was found to be 0.331 in assay [1]; 0.765 in assay [2]; 0.7 in [3]; 0.547 in assay [5]; 0.328 in assay [6]; 0.285 in assay [7]. Further, the composite z-score in assay [8] was 0.459; in [9], 0.0351; in assay [10] it was 0.666. Further, the z-score in assay [4] was 0.0309 (inactive).
Consider `NC(=O)[C@@H]1[C@H]2C(=O)O[C@H](c3ccccc3)[C@H](c3ccccc3)N2[C@H](c2ccccc2OCCO)[C@@]12C(=O)Nc1ccc(C#CCCO)cc12`, for which the composite z-score in assay [1] is 1.03; in [2] it was -0.302; in [3], 0.54; in [5], -0.293; in assay [6] it was -0.802; in [7], -0.461. Moreover, the composite z-score is 0.118 in assay [8], -0.647 in assay [9] and 0.233 in assay [10]. Besides, the z-score in assay [4] is 0.305 (inactive).
In the case of `C=CCC(OC(C)=O)[C@@H]1[C@@H](N(Cc2ccc(-c3cccc(C(F)(F)F)c3)o2)C(=O)c2cccc3ccccc23)c2cc(OCCCO)ccc2N1C(=O)c1ccc(-c2ccccc2)cc1` (stereo not given in full), the composite z-score in assay [1] is 0.295; in [2], 0.0007; in assay [3], -0.0042; in assay [5] it was 0.192; in [6] it was -0.579; in assay [7], 0.181. Also, the composite z-score in [8] turned out to be 0.248; in assay [9], 0.518; in [10], 1.09. Moreover, in assay [4], the z-score was -0.791 (inactive).
For the compound `COC(=O)[C@]1(Cc2ccccc2CN=[N+]=[N-])N=C(c2ccc(OCCCO)cc2)O[C@@H]1c1ccccc1`, the composite z-score was 1.15 in assay [1]; -0.0032 in [2]; 0.987 in [3]; -1.34 in assay [5]; -1.08 in assay [6]; -1.46 in [7]. Moreover, the values for the composite z-score in assay [8], in assay [9] and in [10] were -0.869, -1 and 0.53, respectively. In assay [4], the z-score is -2.04 (inactive).
With `O=C1N(CCS(=O)(=O)c2ccccc2)c2ccccc2[C@H]2OC(c3ccc(OCCCO)cc3)=N[C@@]12CCS(=O)(=O)c1ccccc1`, the composite z-score in assay [1] worked out at 1.31; in assay [2], 1.59; in [3], 1.16; in [5], 1.35; in assay [6], 1.31; in assay [7], 0.736. For the same compound, the composite z-score in [8] worked out at 1.31; in assay [9] it was 0.9; in assay [10], 1.29. Besides, the z-score in [4] is -0.0214 (inactive).
Take `CCC[C@@H]1C[C@@]1(CCC)[C@@H](NC(=O)c1cccs1)c1ccc(Cl)cc1`: the composite z-score in assay [1] is -0.67; in [2], 0.119; in assay [3] it was 1.09; in assay [5], -0.341; in [6], -0.919; in [7], -2.21. In addition, the composite z-score in assay [8] is -2.17; in assay [9] it was -1.76; in assay [10], 0.948. Also, in assay [4], the z-score was -1.15 (inactive).
Turning to `O=C1c2ccccc2[C@](Cc2ccccc2I)(C(=O)NC2CC2)[C@H](c2ccc(CO)cc2)N1Cc1ccccc1Cl`, the composite z-score in assay [1] was 0.453; in assay [2], 0.831; in assay [3] it was 0.995; in assay [5] it was 0.652; in assay [6], 1.28; in assay [7] it was -0.0191. Moreover, the composite z-score in assay [8] turned out to be 0.345; in [9] it was 0.0978; in [10] it was 1.02. Besides, the z-score in assay [4] is 0.119 (inactive).
For the compound `COCCOC(=O)N1C(=O)[C@@]2(c3cc(C#CCC(C(=O)OC)C(=O)OC)ccc31)[C@H](c1ccc(OCCO)cc1)N1[C@H](c3ccccc3)[C@H](c3ccccc3)OC(=O)[C@H]1[C@@H]2C(N)=O`, the composite z-score came to 1.46 in assay [1]; 0.0751 in assay [2]; 0.443 in assay [3]; 1.1 in assay [5]; 1.24 in assay [6]; 0.603 in assay [7]. The composite z-score in assay [8] was 1.26; in assay [9], 0.57; in assay [10], 0.324. Besides, the z-score in assay [4] is -1.6 (inactive).
Regarding `[N-]=[N+]=NCc1ccccc1C[C@@]1(C(=O)NCCN2CCOCC2)N=C(c2ccc(OCCCO)cc2)O[C@@H]1c1ccccc1CN=[N+]=[N-]`, the composite z-score came to 0.668 in assay [1]; 0.914 in assay [2]; 0.491 in assay [3]; 1.15 in assay [5]; 0.602 in [6]; 0.244 in assay [7]. In addition, the figures for the composite z-score in [8], in assay [9] and in assay [10] were 1.29, 0.855 and 0.817, respectively. For the same compound, the z-score in assay [4] is 0.139 (inactive).
As to `CCCC=C(CCC)[C@@H](NS(=O)(=O)c1ccccc1)c1ccc(C(F)(F)F)cc1`, the composite z-score in [1] was 0.98; in [2], 0.965; in assay [3] it was 0.224; in [5], 0.867; in assay [6], 1.32; in assay [7], 0.216. For the same compound, the composite z-score in assay [8] was 0.89; in [9] it was -0.0595; in [10] it was -0.0447. For the same compound, the z-score in [4] is -3.31 (inactive).
On to `COc1cc(NN2C(C(O)c3ccc(I)cc3)C=CC3C(=O)N(C)C(=O)C32)cc(OC)c1OC` (stereo not given), for which the composite z-score in assay [1] is 0.719; in [2], 0.986; in assay [3], 1.02; in assay [5], -0.0431; in assay [6], -0.217; in [7] it was -0.391. The composite z-score in assay [8] is -0.602; in assay [9] it was -1.18; in assay [10] it was 1.29. Further, the z-score in assay [4] is 0.037 (inactive).
For the compound `C=C(COC)/C(=C/C[C@@H](OC(=O)c1ccncc1)c1cccc(OCCO)c1)c1cc(C(=O)OC)ccc1OC`, the composite z-score in assay [1] was 0.756; in [2], -0.183; in assay [3] it was -0.471; in assay [5], 1.62; in assay [6] it was 1.2; in assay [7] it was 0.29. Besides, the composite z-score in assay [8] was found to be 0.902; in [9], 0.167; in assay [10] it was 0.997. Also, in [4], the z-score is -0.651 (inactive).
Turning to `C=CCNC(=O)[C@H]1[C@@H]2C(=O)O[C@@H](c3ccccc3)[C@@H](c3ccccc3)N2[C@@H](c2ccc(O)cc2)[C@]12C(=O)N(C(=O)OCCOC)c1ccc(C#CC3(O)CCCCCC3)cc12`, the composite z-score in [1] is 1.35; in assay [2], 0.263; in [3], 0.468; in assay [5] it was 0.385; in [6], 0.716; in [7], 0.228. Further, the composite z-score is 0.33 in [8], 0.138 in assay [9] and 1.09 in assay [10]. For the same compound, the z-score in assay [4] was 0.0928 (inactive).
